A selection: hits, their analogues and other compounds. The true share with any hit is near 2.1%.
aDG glyco act = activators of alpha-DG glycosylation, primary screen, uHTS, Pro5-aDG cells, AlphaScreen; alpha-DG glycosylation AlphaScreen (IIH6); 0% Pro5, 100% B10-LARGE cell signal; activation, % at 10 µM; 0.22% of 360,000 active; AID 624168, 2012;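 active = activation of at least 8% versus controls, or a plate z-score of at least 8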;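 also: Pro5 are CHO cells carrying HIG-tagged alpha-DG that lacks glycosylation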
Gli-Sufu block = Gli-Sufu pathway antagonists, primary screen, luciferase luminescence, Sufu-KO-LIGHT cells, uHTS. AID 588413, 2011. inhibition, % at 5 µM. Sufu-KO-LIGHT fibroblasts, Gli luciferase reporter luminescence. 0.74% of 340,000 active;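 active = inhibition above about 55%, limit read from the data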;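 also: 0% = DMSO-treated cells and 100% = wells with medium but no cells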
COUP-TFII inh = NR2F2 transcriptional activity inhibitors, primary screen, cell-based, luciferase reporter, HEK293T, luminescence | COUP transcription factor 2 (Homo sapiens), P24468 | HEK293T NGFI-A luciferase reporter | inhibition, % at 8.6 µM | 0.7% of 370,000 active;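 active = inhibition above a per-plate cutoff, mean inhibition of test wells between control levels plus 3 SD, cut at about 38% in these data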;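 also: cells cotransfected with COUP-TFII expression vector driving the NGFI-A reporter; 0% = median of COUP-TF2 test wells and 100% = reporter-only cells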
Target sequence (P24468 whole entry, looked up): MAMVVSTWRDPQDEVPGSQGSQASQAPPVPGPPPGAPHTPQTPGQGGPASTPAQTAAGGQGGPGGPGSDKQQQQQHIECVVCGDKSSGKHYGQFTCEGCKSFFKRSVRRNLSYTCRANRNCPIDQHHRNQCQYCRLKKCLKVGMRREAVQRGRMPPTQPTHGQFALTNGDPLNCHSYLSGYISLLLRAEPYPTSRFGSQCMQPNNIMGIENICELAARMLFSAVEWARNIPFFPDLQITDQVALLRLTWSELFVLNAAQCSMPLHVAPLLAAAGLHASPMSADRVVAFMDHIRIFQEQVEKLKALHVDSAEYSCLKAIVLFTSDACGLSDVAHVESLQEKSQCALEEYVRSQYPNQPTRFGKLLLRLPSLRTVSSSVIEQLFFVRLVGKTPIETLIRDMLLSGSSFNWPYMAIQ
GalR3 antagonist = GalR3 antagonists in HEK293 cells, primary screen, cell-based, fluorescence readout | 0.44% of 360,000 active | inhibition, % at 3 µM | HEK293 GalR3-CNG cAMP membrane potential fluorescence; galR3 body fused to GalR1 C-terminus | Galanin receptor type 3 (Homo sapiens), O60755;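 active = inhibition above the screen-wide average plus 3 SD, cut at about 13% in these data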;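 also: forskolin and galanin both at EC90 stimulate the cells; cAMP rise reported by CNG channel membrane potential dye signal; 0% = forskolin plus galanin with DMSO and 100% = forskolin alone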
Target sequence (O60755 1-299 limits assumed): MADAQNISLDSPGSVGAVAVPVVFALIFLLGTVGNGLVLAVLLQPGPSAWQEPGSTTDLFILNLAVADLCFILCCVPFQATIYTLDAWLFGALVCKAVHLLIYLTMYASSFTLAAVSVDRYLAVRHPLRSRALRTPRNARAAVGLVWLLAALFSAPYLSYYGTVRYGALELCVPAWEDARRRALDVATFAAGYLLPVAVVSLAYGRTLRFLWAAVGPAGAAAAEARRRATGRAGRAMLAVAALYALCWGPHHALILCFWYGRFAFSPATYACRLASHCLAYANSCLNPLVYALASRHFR
Env fusion inh = inhibitors of HIV-1 Env-driven cell-cell fusion, primary screen, HeLa-JRFL effector, CEM21 target cells, luciferase | inhibition, % at 12.3 µM | 1.1% of 360,000 active;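 active = mean replicate inhibition score of at least 50 and every replicate individually at or above 50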;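 also: 0% = plate neutral controls and 100% = maraviroc near 300 nM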
Starred values were filed as active, the others as inactive; nt = no result shown; [ ] = remark or other dose.

SMILES | aDG glyco act | Gli-Sufu block | COUP-TFII inh | GalR3 antagonist | Env fusion inh
C[C@@H]1CN([C@@H](C)CO)C(=O)c2cccc(NC(=O)NC3CCCCC3)c2O[C@@H]1CN(C)Cc1ccc2c(c1)OCO2 | nt | nt | nt | nt | 12.3[16.7 µM]
O=C(C[C@H]1C[C@@H]2c3cc(NC(=O)c4cccnc4)ccc3O[C@@H]2[C@H](CO)O1)NCc1cccc(F)c1 | nt | nt | nt | nt | -9.1[16.7 µM]
Cc1ccc(-c2ccc3c(c2)O[C@H](CN(C)Cc2ccncc2)[C@@H](C)CN([C@@H](C)CO)S3(=O)=O)cc1 | nt | nt | nt | nt | 91.0*[16.7 µM]
CCCC(=O)Nc1ccc2c(c1)OC[C@@H](C)N(C(=O)CN(C)C)C[C@H](C)[C@@H](OC)CN(C)C2=O | nt | nt | nt | nt | 58.6*[16.7 µM]
NC(=O)C1CCN(C(=O)c2cccc3ccccc23)CC1 | -0.1 | -0.8 | 0.6 | -8.8 | -1.2
O=C(Nc1ccc(OCC(F)(F)C(F)F)c(C(F)(F)F)c1)c1ccc(Cl)cc1 | 0.8 | -5.7 | 21.5 | -6.2 | 68.5*
C[C@H]1CN([C@@H](C)CO)S(=O)(=O)c2ccc(C#Cc3ccccc3F)cc2O[C@H]1CN(C)CC1CC1 | nt | nt | nt | nt | 6.8[16.7 µM]
CC[C@]12c3[nH]c4ccc(OC)cc4c3CCN1C(=O)C(CC(=O)NCCCN(C)C)C[C@@H]2C(=O)N1CCN(C(=O)C2CC2)CC1 (stereo not given in full) | 0.2 | -7.5 | -19.0 | -4.8 | 10.8
CCC(=O)N[C@@H]1CC[C@H](CCNC(=O)Nc2ccc(F)cc2)O[C@@H]1CO | nt | nt | nt | nt | -20.3[16.7 µM]
CCN(CC)C(=O)c1ncn2c1C(=O)N[C@H](C)C2 | nt | nt | 5.5 | -4.5 | 61.5*
COCCCNC(=O)C[C@H]1C[C@@]2(C(=O)OC)C(=C[C@H](C(C)(C)C)O[C@@H]2C)N(CCC2=CCCCC2)C1=O | nt | nt | -0.1 | -0.7 | 59.8*
O=C(Nc1cccc(C(F)(F)F)c1)c1ccc(Cn2cc(Br)cn2)o1 | 1.3 | 12.4 | 29.7 | -4.2 | 79.4*
O=C1[C@@H]2[C@@H](CC(COc3ccccc3)=C([C@H](O)c3ccccc3)[C@@H]2CO)C(=O)N1Cc1ccccc1 | nt | nt | nt | nt | 12.3[16.7 µM]
C[C@@H]1CN([C@@H](C)CO)C(=O)c2cc(NS(=O)(=O)c3cn(C)cn3)ccc2O[C@@H]1CN(C)C(=O)Nc1ccc(F)cc1 | nt | nt | nt | nt | 0.4[16.7 µM]
Cn1nc(C(C)(C)C)cc1NC(=O)C1(C)CCN1C(=O)CCc1ccccc1 (stereo not given) | 1.5 | nt | 11.0 | -6.5 | 10.2
C=C1C(=O)C=C2CN(C(=O)c3ccccc3)[C@@](Cc3ccc(F)cc3)(C(=O)OC)[C@@H]12 | -0.6 | 62.4* | nt | nt | nt
COc1cccc(C(=O)N/N=C(/c2ccccc2)c2ccccn2)c1 | -0.6 | 81.2* | 0.2 | 4.6 | 22.7
CC(C)(C)n1nnnc1C(c1cccnc1)N1CCN(C2CCCCC2)CC1 (stereo not given) | -0.2 | -1.9 | -4.8 | -5.4 | 65.0*
COc1cc(/C=C/c2ccc3cccc(O)c3n2)cc(Cl)c1OC | 2.5* | -27.3 | -26.8 | -6.3 | -177.1
C[C@@H]1CN([C@H](C)CO)S(=O)(=O)c2ccc(-c3cccc(F)c3)cc2O[C@@H]1CN(C)S(=O)(=O)c1ccc(F)cc1 | nt | nt | nt | nt | 55.7*[16.7 µM]
CC(c1nccs1)N(C)C(=O)CCc1nnc(-c2ccc(-c3ccccc3)cc2)o1 (stereo not given) | 0.8 | -5.2 | 10.7 | -3.5 | 30.7
CC(C)(C)NC(=O)C(c1ccccc1)N(C(=O)C1CSC(=O)C1)c1ccccc1 (stereo not given) | -0.1 | -0.2 | -26.3 | -0.2 | 64.7*
CC(C)NC(=O)Nc1ccc2c(c1)CC(=O)N([C@H](C)CO)C[C@H](C)[C@@H](CN(C)CC1CCCCC1)O2 | nt | nt | nt | nt | 5.0[16.7 µM]
c1ccc(OCc2nn3c(C4CCCCC4)nnc3s2)cc1 | 0.0 | 0.4 | -2.0 | -0.8 | 63.2*
COc1cc(OC)cc(C(=O)N[C@H](C(=O)NCCc2c[nH]c3ccccc23)C(C)C)c1 | 0.2 | -5.8 | 2.3 | 0.7 | 77.8*
SMILES | aDG glyco act | Gli-Sufu block | COUP-TFII inh | GalR3 antagonist | Env fusion inh
Cc1nc(SCc2nc3cc(Cl)c(F)cc3[nH]2)c2oc3ccccc3c2n1 | 0.9 | 7.3 | 4.0 | -0.2 | 65.6*
COc1ccc(NC(=O)Nc2ccc3c(c2)C(=O)N(C)C[C@H](OC)[C@@H](C)CN[C@@H](C)CO3)cc1 | nt | nt | nt | nt | -1.1[16.7 µM]
C/C(=C\c1ccc(N)cc1)c1nc2ccccc2[nH]1 | 0.1 | -70.8 | -21.8 | -4.4 | -134.3
Cn1nc(C(C)(C)C)cc1NC(=O)C1(C)CCN1C(=O)Cc1ccc(-c2ccccc2)cc1 (stereo not given) | 1.3 | nt | 19.3 | -4.4 | 61.6*
O=C(O)c1cccc(Nc2ccnc(Nc3cccc(C(=O)O)c3)n2)c1 | 0.3 | -40.8 | 8.3 | -8.7 | 59.1*
COc1ccc(NC(=O)Nc2ccc3c(c2)C(=O)N([C@@H](C)CO)C[C@H](C)[C@H](CN(C)S(=O)(=O)c2ccc(OC)cc2)O3)cc1 | nt | nt | nt | nt | 82.6*[16.7 µM]
Cc1ccc(S(=O)(=O)N(C)C[C@H]2Oc3ccc(NC(=O)C4CCCCC4)cc3CC(=O)N([C@@H](C)CO)C[C@H]2C)cc1 | nt | nt | nt | nt | -7.5[16.7 µM]
CCn1c(=NC(=O)CS(=O)(=O)c2ccc(F)cc2)sc2cccc(OC)c21 | 0.3 | 47.5 | -2.8 | 1.2 | 17.2
O=C1[C@H](Cc2ccccc2)NCCCC[C@H](c2ccc(Cl)cc2)N1Cc1ccc(Cl)cc1 | 0.6 | -1.7 | -15.2 | -5.9 | 66.1*
CCC(C)(C)c1ccc(OCCCC[n+]2ccc(C)cc2)c(C(C)(C)CC)c1 | nt | 83.7* | 27.3 | 2.3 | 126.9*
CCOC(=O)c1c(NC(=O)C(C)N2CCN(C(=O)c3ccco3)CC2)sc2c1CCCC2 (stereo not given) | -0.1 | 10.0 | 18.5 | -3.4 | 56.2*
S=C(NCc1ccccn1)Nc1cccc(Cl)c1 | 0.7 | -11.5 | -5.9 | -3.7 | nt
COc1ccccc1-c1ccc2c(c1)O[C@H](CN(C)S(=O)(=O)c1ccccc1)[C@H](C)CN([C@H](C)CO)S2(=O)=O | nt | nt | nt | nt | 56.3*[16.7 µM]
COc1cccc(S(=O)(=O)N2CC3(CN(C(=O)Nc4cccc(F)c4)[C@@H](CO)c4[nH]c5cc(OC)ccc5c43)C2)c1 | nt | nt | nt | nt | 93.3*[16.7 µM]
COC1=C(C)C(=O)C2=C(C1=O)C1C3CC4=C(C(=O)C(OC)=C(C)C4=O)C(CNC(=O)C(C)=O)N3C(C#N)C(C2)N1C (stereo not given) | 0.7 | 80.9* | 51.6* | -6.9 | 64.0*
C[C@H]1CN([C@@H](C)CO)C(=O)c2cc(NS(=O)(=O)c3ccc(Cl)cc3)ccc2O[C@@H]1CN(C)Cc1ccc(C(F)(F)F)cc1 | nt | nt | nt | nt | 23.0[16.7 µM]
C[C@@H]1CN([C@H](C)CO)C(=O)c2cc(NC(=O)NC3CCCCC3)ccc2O[C@@H](C)CCCCO[C@@H]1CN(C)Cc1ccc(C(=O)O)cc1 | nt | nt | nt | nt | 12.4[16.7 µM]

High-throughput results: PubChem, several laboratories
